This passage reports cytotoxicity results from PubChem BioAssay AID430 (Sanford-Burnham Center for Chemical Genomics, 2006).

Out of some 63,000 compounds screened, about 1,100 (1.7%) were called active. The list comes from a sample in which actives are over-represented; it also holds similar structures and randomly drawn compounds. Results with a measured potency or affinity are listed apart. Unmarked numbers belong to inactive results. No stated cut-off is given here; in the data, active means cytotoxicity above about 50%; inactive means the rest.

The test is described as follows: cytotoxicity in HPDE-C7 cells, cell-based, fluorescence, HTS (AID 430).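 Further: cells exposed to compound for 48 hours before viability readout; 0% = vehicle and 100% = reference cytotoxic drug.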 The note with it: HPDE-C7 pancreatic duct cells viability, at 10 µM, active compounds read high.
Regarding `COc1ccc(Br)cc1C(=O)Nc1cccc(NC(=O)c2ccco2)c1`, the cytotoxicity was 42.6%. For `CCC(=NCCc1ccccc1)C1=C(O)CCC1=O`, the cytotoxicity is 9.7%.

For `Cn1cc(/C=N/n2cnc3scc(-c4ccccc4)c3c2=O)c2ccccc21`, the cytotoxicity was 68.4% (active). For `OCC(CO)(CO)N=Cc1cc(Br)ccc1O`, the cytotoxicity is 8.1%. For `CCOC(=O)C1=C(c2ccccc2)Nc2ncnn2C1c1ccccn1` (configuration not stated), the cytotoxicity is -3.2%. Consider `CN1CCCN(C(c2ccccc2)c2ccc(Cl)cc2)CC1` (configuration not stated), for which the cytotoxicity is 12.4%. On to `Cn1c(=O)c2c(nc(Oc3ccccn3)n2C)n(C)c1=O`, for which the cytotoxicity was -12.5%.

With `CCCC(=O)Nc1cccc2c1CCCC2`, the cytotoxicity is 2.9%. As to `Cc1cccc(Nc2nc(N)nc(CN3CCN(c4ccccc4)CC3)n2)c1`, the cytotoxicity was -13.2%. For `O=C1c2oc3ccc(Cl)cc3c(=O)c2C(c2cccc(Br)c2)N1CCO` (configuration not stated), the cytotoxicity is 0.8%. For `CCOc1ccc(CN(CCO)CCO)cc1C(=O)OC`, the cytotoxicity is -17%. On to `O=C(CN(C(=O)CNC(=O)c1ccco1)c1ccc2c(c1)OCO2)NC1CCCCC1`, for which the cytotoxicity is -31.1%. With `COc1ccc(NC(=O)C(Cc2ccccc2)NC(=O)c2ccco2)cc1OC` (configuration not stated), the cytotoxicity is -0.4%. The figure for `CCOCCCNC(=O)N[C@@H](Cc1ccccc1)C(=O)OC` is 0.6%; for `CC1(N2CCOCC2)CC2(O)C(=[N+]1[O-])CCc1c2no[n+]1[O-]` (configuration not stated) it is 60.2% (active); for `CCS(=O)(=O)n1nc(-c2ccccc2)cc1N` it is 1%.

As to `Cc1ccc(C2(C(F)(F)F)NC(=O)N3CCN=C3S2)cc1` (configuration not stated), the cytotoxicity was 81.6% (active). As for `CCN=C1SC(CC(=O)Nc2ccc(C(F)(F)F)cc2)C(=O)N1CC` (configuration not stated), the figure is -10.9%; as for `O=C(CCCSc1nc(-c2ccco2)cc(C(F)(F)F)n1)NCc1cccs1`, -4.3%. As for `O=C1NC(NS(=O)(=O)c2ccccc2)(C(F)(F)F)C(=O)N1Cc1cccnc1` (configuration not stated), the figure is -8.4%; as for `O=C(NCc1ccco1)C1CCCCN1S(=O)(=O)c1ccc(F)cc1` (configuration not stated), -4.3%. On to `Cc1ccc2cc3cc(C(=O)N4CCN(C(=O)c5ccco5)CC4)sc3nc2c1`, for which the cytotoxicity was -0.9%. Take `COc1ccccc1-c1nnc2n1N=C(C)CS2`: the cytotoxicity was -3.3%. As to `CC1=CC(c2ccccc2)n2nc(N3C(=O)c4ccccc4C3=O)nc2N1` (configuration not stated), the cytotoxicity was -0.7%.

`COc1ccc(C(=O)Oc2ccc(C(C)=O)cc2)c(OC)c1`: the cytotoxicity was 13.4%. With `COC(=O)Nc1ccc(S(=O)(=O)N2CCCc3ccccc32)cc1`, the cytotoxicity is 56.8% (active). In the case of `CCOC(=O)CC(=O)Nc1nc2ccccc2s1`, the cytotoxicity was 1.7%. Take `CC1Cc2ccccc2N1C(=O)c1ccc2c(c1)nnn2C` (configuration not stated): the cytotoxicity was -5.8%. For the compound `COC(=O)c1cc(=O)n(Cc2ccco2)c(=Nc2ccc(F)c(Cl)c2)s1`, the cytotoxicity is 82.7% (active). Regarding `Nc1nc(-c2ccccc2)cc(C(F)(F)F)n1`, the cytotoxicity was -0.7%.

As for `COc1ccc(CCN2CC(C#N)=C3c4cc(OC)c(OC)cc4CCN3C2)cc1OC`, the cytotoxicity is -1.5%. On to `c1ccc(-n2nnnc2Oc2ccc(-c3nnco3)cc2)cc1`, for which the cytotoxicity is -4.8%.

As to `N#CC1=C(SCC(=O)NC2CC2)NC(=O)C(C#N)C12CCCCC2` (configuration not stated), the cytotoxicity was -13.2%. With `CCc1nnc(NC2=NCCC2)s1`, the cytotoxicity is -21.5%. Turning to `COC(=O)/C(=C1/Oc2cc3c(cc2S1)OCO3)C(F)(F)F`, the cytotoxicity is -28.2%.

For `Cc1cccc(C(=O)OCc2cc3ccccc3[nH]c2=O)c1`, the cytotoxicity is 8.5%. Regarding `CCOC(=O)c1[nH]c(C)c(C(=O)Nc2ccc(C)cc2C)c1C`, the cytotoxicity is 51.9% (active). The figure for `O=C1CC(N2CCN(c3ccc(F)cc3)CC2)C(=O)N1Cc1cccs1` (configuration not stated) is -1.7%; for `O=C(NCc1ccco1)c1ccc(S(=O)(=O)N2CCCc3ccccc32)cc1` it is -2.8%; for `CCOc1cc(C2C(C#N)=C(N)Oc3n[nH]c(CC)c32)ccc1OCCN1CCOCC1` (configuration not stated) it is -1.8%. `CCCN(CCC)S(=O)(=O)c1ccc(C(=O)Nc2nnc(-c3cc(OC)cc(OC)c3)o2)cc1`: the cytotoxicity was 47.5%. As to `COc1cc(C(=O)NCc2nnc(SCC(=O)N3CCC(C)CC3)o2)cc(OC)c1OC`, the cytotoxicity was -2.5%. For the compound `Cc1cc(N2C(=O)C(=O)/C(=C(/O)c3ccc(Cl)cc3)C2c2cccc(Br)c2)no1` (configuration not stated), the cytotoxicity was 56.2% (active). Take `COc1ccccc1-c1cc(-c2cc(Cl)ccc2O)n[nH]1`: the cytotoxicity is -8%.

For the compound `Cc1ccc2c(n1)sc1c(N)ncnc12`, the cytotoxicity was 9.8%.

`N#Cc1cc2sc3nnc(-c4ccncc4)n3c2cc1C#N`: the cytotoxicity is -14.9%. Consider `COc1cc(C(=O)N2CCN(C(=O)c3ccccc3)CC2)cc(OC)c1OC`, for which the cytotoxicity was -2.2%. For the compound `CCN(CC)C(=O)CSc1nnc(-c2ccccc2)n1N`, the cytotoxicity is -1.9%. The figure for `CCC(CC)C(=O)Nc1cc(NC(=O)C(CC)CC)cc(C(=O)O)c1` is -16.6%. The figure for `Cn1c(=O)c2c(-c3ccccc3)n(CCCN3CCOCC3)cc2n(C)c1=O` is -14%; for `CCC(C)Oc1cccc(OCCCCN2C(=O)NC(C)(C)C2=O)c1` (configuration not stated) it is 8.5%; for `CCCn1c(NC(=O)c2ccc(C)cc2)nc2ccccc21` it is -34.1%. For `C=CCN1C(=O)C2(c3ccccc31)C1CCCC=C1C(C#N)=C(N)C2(C#N)C#N` (configuration not stated), the cytotoxicity was -22.1%. Turning to `COCCN1C=C(C(=O)OC)C(c2ccc(OC)c(OC)c2)C(C(=O)OC)=C1`, the cytotoxicity was -14.4%. As for `Cc1ccc(-c2nn(CC(=O)NCCN3CCOCC3)c(=O)c3ccccc23)cc1`, the figure is 0.5%; as for `O=C(Nc1ccccc1N1CCCC1)c1ccco1`, 3.9%; as for `CCCCCSc1nc(N2CCOCC2)c2c(c1C#N)CC(C)(C)OC2`, 1.7%.

As to `COC(=O)C1=C(N)Oc2cc(C)oc(=O)c2C1c1ccncc1` (configuration not stated), the cytotoxicity is 0.6%. `O=C(c1ccccc1)N1CCCOC1c1ccccc1` (configuration not stated): the cytotoxicity is 2.4%. Turning to `CN1C(=O)c2cccc(NC(=O)Cc3ccccc3)c2C1=O`, the cytotoxicity was -1.7%. On to `CCNC(=O)NC(=O)C(C)Oc1ccc(C(=O)OC)cc1` (configuration not stated), for which the cytotoxicity is 2.8%. On to `CN(CC(=O)NC1CCCc2ccccc21)S(=O)(=O)c1ccc2c(c1)c(=O)n(C)c(=O)n2C` (configuration not stated), for which the cytotoxicity is -10.5%.

For `NC(=O)c1cc(-c2ccccc2)nc(N2CCOCC2)n1`, the cytotoxicity is 11.3%. As for `CC(C)OC(=O)CSc1nnc(-c2cnccn2)n1-c1ccc(Cl)cc1`, the figure is 9.2%; as for `Cc1ccc(C)c(N2CCN(C(=O)C3CCCN(S(=O)(=O)c4cnc[nH]4)C3)CC2)c1` (configuration not stated), -3.6%. As for `Cc1cccc2cc(COC(=O)c3ccccn3)c(=O)[nH]c12`, the figure is -10.7%; as for `COCc1cc(=O)[nH]c(Nc2nc3ccc(C)cc3o2)n1`, 51.7% (active). On to `CC(C)(C)c1ccccc1OCC(=O)NCCC(=O)O`, for which the cytotoxicity was -12.2%.

For `O=C(O)CC(c1ccc(Cl)cc1)N1C(=O)CCC1=O` (configuration not stated), the cytotoxicity is -2.8%. As to `Cn1c(=O)c2cc(S(=O)(=O)N3CCN(c4cccc(C(F)(F)F)c4)CC3)ccc2n(C)c1=O`, the cytotoxicity was -2.2%. On to `Cc1cnc(NC(=O)c2c(O)c3cccc4c3n(c2=O)CCC4)s1`, for which the cytotoxicity is 52.2% (active). As for `COc1ccc2c3c(cccc13)OCC2=O`, the cytotoxicity was 8.3%. With `CN(C)C(=O)N1CCC(C(=O)NCc2ccc(F)cc2)CC1`, the cytotoxicity was -10.1%. For the compound `Cn1c(=O)c(=O)n(C)c2cc(S(=O)(=O)N3CCN(c4cccc(C(F)(F)F)c4)CC3)ccc21`, the cytotoxicity was 71.5% (active).

As for `COc1ccccc1-c1nn2c(-c3ccccc3Cl)nnc2s1`, the cytotoxicity is -14.1%. Consider `Cc1nc(Nc2ccccc2)[nH]c(=O)c1CCC(C)C`, for which the cytotoxicity was -16.8%. As to `Cn1c(OCc2cccnc2)nc2c1c(=O)n(Cc1ccccc1)c(=O)n2C`, the cytotoxicity was 25%.

Regarding `CC(=O)Nc1ccc(S(=O)(=O)NC(CC(=O)N(C)Cc2ccccc2)C(C)C)cc1` (configuration not stated), the cytotoxicity was -7.1%.

As to `CCNc1ccc(C(=O)OCC)cc1NC(=O)c1cccc(S(=O)(=O)N2CCOCC2)c1`, the cytotoxicity is 1.8%. On to `COc1ccc(Cn2c(C)ccc2C)cc1`, for which the cytotoxicity is -2%. Turning to `COc1ccc(C2=Nn3c(nnc3-c3ccccc3)SC2)cc1OC`, the cytotoxicity is 3.6%. In the case of `COc1ccc(NS(=O)(=O)c2ccc(C)c(C(=O)O)c2)cc1`, the cytotoxicity was 5%. As for `COc1ccc2nc(-c3ccccc3)[nH]c2c1`, the figure is -3.7%; as for `C=CCNc1nc(-c2cccc(OC)c2O)nc2ccccc12`, -3%. As to `COc1ccccc1OCc1nc(C#N)c(NCc2ccco2)o1`, the cytotoxicity was 3.4%. As for `CC1=CC(=C(C#N)c2nc3ccccc3s2)C=C(C)N1Cc1ccco1`, the cytotoxicity is 10.5%. Take `CCOC(=O)c1sc(NC(=O)c2ccco2)nc1C`: the cytotoxicity is -1.4%. Turning to `Oc1ccc(Nc2nc(-c3ccc(O)cc3)cs2)cc1`, the cytotoxicity was 78.4% (active). Turning to `Cc1cc(O)ccc1Nc1nc(-c2sc(N)nc2C)cs1`, the cytotoxicity was 1.6%.

Consider `Cc1cc(N2CCN(C(=O)c3ccco3)CC2)n2nc(C)nc2n1`, for which the cytotoxicity is 3%.

With `CCCC(=O)Nc1sc2c(c1C#N)CCCC2`, the cytotoxicity was 2.6%. Turning to `Cn1c(NCc2ccco2)nc2c1c(=O)n(Cc1ccc(Cl)c(Cl)c1)c(=O)n2C`, the cytotoxicity was 8%. The figure for `COc1ccc(-c2nc3ccccc3s2)cc1O` is -5.7%; for `COc1ccc(N2CCN(C(c3ccccc3OC)c3nnnn3Cc3ccco3)CC2)cc1` (configuration not stated) it is -1.6%; for `C=C(C)COc1ccc(-c2nc(N)ncc2Oc2ccccc2OCC)c(O)c1` it is 7.3%.

Regarding `CCn1c(=O)cc(SCC(=O)Nc2ccc3c(c2)OCO3)c2ccccc21`, the cytotoxicity is 0.7%.

`O=C(Nc1ccc(Oc2ccc(S(=O)(=O)N3CCOCC3)cn2)cc1)c1ccco1`: the cytotoxicity was 2.4%. As for `CCOC(=O)C1=C(c2ccccc2)NC(SCC(=O)Nc2ccc(C)cc2)=C(C#N)C1c1ccco1` (configuration not stated), the figure is 10.3%. In the case of `Cc1cccc(-n2ncc3c(NCc4ccco4)ncnc32)c1`, the cytotoxicity was 64.1% (active). Turning to `O=C(CN1CCCC(O)C1)N1c2ccccc2Sc2ccc(C(F)(F)F)cc21` (configuration not stated), the cytotoxicity was 24%. The figure for `COc1ccc(CN(C(=O)CSc2nnc(-c3ccc(F)cc3)o2)c2ccc(F)cc2)cc1` is 3%. In the case of `CCn1cnc2c1c(=O)n(CC(=O)Nc1cc(C)on1)c(=O)n2Cc1ccccc1`, the cytotoxicity is 0%.
